The values that follow come from PubChem BioAssay AID493248 (Broad Institute, 2011).

In all, about 2,300 compounds went through this assay and about 1,400 (61%) were called active. Inconclusive results (about 7%) are left out. The rule behind the calls is not given here. The set was probably picked from earlier hits. These entries were drawn from the full list. Entries with a potency or affinity are not part of this list.

In the experiment the target is FAD-linked sulfhydryl oxidase ALR (Homo sapiens) (UniProt P55789). Briefly: inhibitors of human ALR sulfhydryl oxidase, dose response, biochemical, H2O2 detection, luminescence, cherry-pick (AID 493248). To be noted: purified ALR, DTT oxidation, H2O2 HRP-luminol luminescence; at 10 µM (top of the series).
Chain of FAD-linked sulfhydryl oxidase ALR (Homo sapiens) (P55789 whole entry, looked up): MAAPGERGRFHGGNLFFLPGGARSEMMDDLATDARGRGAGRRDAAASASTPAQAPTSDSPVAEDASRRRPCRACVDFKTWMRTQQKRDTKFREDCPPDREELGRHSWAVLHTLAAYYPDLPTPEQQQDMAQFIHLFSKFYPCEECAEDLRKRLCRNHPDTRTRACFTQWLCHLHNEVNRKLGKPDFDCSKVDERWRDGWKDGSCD
With `Cn1ccnc1SCc1cn2ccccc2n1`, the activity change, negative = inhibition is -1.35%. As for `O=C(c1cc(-c2ccc(O)cc2)on1)N1CCN(c2ccccc2)CC1`, the figure is 418%; as for `S=c1[nH]ncn1NCc1ccc(Cl)cc1Cl`, -23.3%.

For `Cc1cc(-c2n[nH]c(=S)n2/N=C/c2cccc([N+](=O)[O-])c2)n[nH]1`, the activity change, negative = inhibition is -55.9%. The result for `COc1cc(/C=C2\SC(=S)N(NC(=O)c3cccnc3)C2=O)ccc1O` reads -97.7%. Regarding `Cc1nnc(Nc2ccc3c(c2)OCO3)c2ccccc12`, the activity change, negative = inhibition is 20.5%. With `Cc1csc2nc(CSc3ccc(Cl)cc3)cn12`, the activity change, negative = inhibition is -28.1%. For `c1ccc(Nc2c(-c3ccco3)nc3ccccn23)cc1`, the activity change, negative = inhibition is -67%.

On to `COc1ccc(-n2c(-c3ccc(OC)c(OC)c3)n[nH]c2=S)cc1`, for which the activity change, negative = inhibition is -27%. Take `CCN1CC(c2ccccc2)C(c2ccc(Cl)cc2)=N1` (stereo not given): the activity change, negative = inhibition is -26.4%. In the case of `O=C(Nc1cccs1)Nc1ccccc1Cl`, the activity change, negative = inhibition was -59.6%.

Turning to `CN1c2ccccc2Sc2cc(N)ccc21`, the activity change, negative = inhibition is -71%. With `CN(C)c1ccc(/C=N/OC(=O)Nc2ccccc2)cc1`, the activity change, negative = inhibition is -22.3%.

Turning to `O=C(O)C1C(c2ccccc2)C(C(=O)Oc2ccc(O)cc2)C1c1ccccc1` (stereo not given), the activity change, negative = inhibition was -97.2%.

For the molecule `CCCCN1C2=NC(c3ccccc3)CN2c2ccccc21` (stereo not given), the activity change, negative = inhibition was -14%. For `Fc1ccc(CN2C3=NCCN3c3ccccc32)cc1`, the activity change, negative = inhibition is -38.3%.

For the molecule `COc1cc(NC(=O)CN2C(=O)C(c3ccccc3)=NC2(C)C)cc(OC)c1`, the activity change, negative = inhibition was -10%. `CCN(CC)S(=O)(=O)c1ccc(NC(=O)c2c(-c3ccccc3)noc2C)cc1`: the activity change, negative = inhibition was -1.33%.

As for `COc1cc(/C=N\NC(=O)c2ccc(Cn3cc(Br)c([N+](=O)[O-])n3)o2)cc(OC)c1O`, the activity change, negative = inhibition was -36.4%. On to `COc1ccc(CN2C(=O)C3C4C=CC(C4)C3C2=O)cc1` (stereo not given), for which the activity change, negative = inhibition stood at 24.9%. On to `CC(C)CC1(C(=O)O)NC(c2ccccc2O)C2C(=O)N(C(C)C)C(=O)C21` (stereo not given), for which the activity change, negative = inhibition was -7.77%. `COc1ccc(NCc2ccc3c(c2)OCO3)cc1Cl`: the activity change, negative = inhibition was -12.5%. Turning to `COc1ccc(CNc2ccccc2)cc1Br`, the activity change, negative = inhibition was -3.19%. The result for `CCN(CC)c1ccc(NC(=O)CN2C(=O)CSc3ncccc32)c(C)c1` reads -11.2%; that for `Cc1cc2nc3ccc(N(C)C)cc3nc2cc1N`, -98.1%; that for `CC1C/C(=N/NC(=O)c2cccc(F)c2)c2ccc(O)cc2C1` (stereo not given), -63.8%. With `CNC(=O)CN1C(=O)c2ccccc2S1(=O)=O`, the activity change, negative = inhibition amounted to 14%. For `CCN1CCn2c3c(c4cc(C)ccc42)CCCC31` (stereo not given), the activity change, negative = inhibition amounted to 32.6%. As for `COc1ccc(-c2csc(Cc3nnc4n3CCCCC4)n2)cc1OC`, the figure is -2.63%; as for `Cc1cccc(NNC(=O)C(=O)NNc2cccc(C)c2)c1`, -2.1%; as for `CCc1oc2ccccc2c1C(=O)c1cc(Br)c(O)c(Br)c1`, -16.5%.

Regarding `COC(=O)c1c(N)sc2c1CC(C)(C)OC2`, the activity change, negative = inhibition is 0.616%. As to `CCSc1nnc(NC(=O)C2CCCN(S(=O)(=O)c3cnc[nH]3)C2)s1` (stereo not given), the activity change, negative = inhibition is 4.79%. For the molecule `Cc1ccc(N(C)S(=O)(=O)c2cccc(C(=O)Nc3nnc(C4CC4)s3)c2)cc1`, the activity change, negative = inhibition stood at 41.9%. As for `Cc1cc(C)cc(N(CC(=O)NCc2ccco2)S(=O)(=O)c2c(C)noc2C)c1`, the activity change, negative = inhibition is -11.1%.
